“And” between values parts separate entries of the source, which are not always exact repeats. Identical values can stand only once. About 79,000 compounds went through this panel and 15% of them were active in at least one assay; those are over-represented in the sample as a whole. A structure can be active in one record and inactive in another. The source made the active and inactive calls. Cut-off read from the data, not from the text of the source: active = growth inhibition above about 70%; inactive = the rest.

The nature of the first experiment: NCI Yeast Anticancer Drug Screen. Data for the bub3 strain (AID 167). The conditions noted are these: S. cerevisiae bub3 mutant strain, at 5.0 µM (retest, dose inferred, filed as 0.5), stronger effect = higher value. The essentials:
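Screening used yeast with an engineered genetic alteration affecting cell cycle control. Compound-exposed cultures were compared with vehicle cultures, and reduced growth was taken as inhibition.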
As for `Cc1cc(C)c(O)c(C)c1.[Hg]`, the growth inhibition is 98% (active).
Same read-out and setting: the value for `CC(O)C(=O)O.CC(O)C(=O)O.[Ni]` (stereo not drawn) was 1% (inactive); that for `CC(=O)OC1C(=O)OCC23CCC4(C)OC4C2OC2CC(OC(=O)/C=C/C=C/C(=O)OCCC1C)C3(C)C21CO1` (stereo not drawn) was 99% (active); that for `CN1C(=O)CC[C@@]2(C)C1=CC[C@H]1[C@@H]3CC[C@H](O)[C@@]3(C)CC[C@@H]12` was 3% (inactive).
The same measure, in the same setting: the value for `CC[C@H](C)c1occ2c(O)c(C(=O)O)c(=O)cc-2c1C` was 74% (active); that for `O=[N+]([O-])[O][Tl]([c]1ccccc1)[c]1ccccc1` was -3% (inactive); that for `CCCC[CH2][Sn]([CH2]CCCC)[CH2]CCCC.CCCC[CH2][Sn]([CH2]CCCC)[CH2]CCCC` was 20% (inactive).
For `Nc1cc(Cl)ccc1C(=O)c1ccccc1Cl`, the growth inhibition was -9% (inactive).
On the same count and under the same terms, the figure for `CC(Br)CN1CCOCC1` (stereo not drawn) is -10% (inactive).
For `C(CCC[Te][Te]CCCCCCOC1CCCCO1)CCOC1CCCCO1` (stereo not drawn), the growth inhibition was 0% (inactive).
Still for that read-out and setting: the value for `CN1CN(c2ccccc2)C2(CCN(C3Nc4ccccc4O3)CC2)C1=O` (stereo not drawn) was -16% (inactive).
On to `[CH3][Sn]([CH3])([Cl])[c]1cc[c]([Sn]([CH3])([CH3])[Cl])cc1`, for which the growth inhibition is 10% (inactive).
On the same count and under the same terms, the figure for `O=[C-]CCCCCC[C-]=O.[C-]#[O+].[C-]#[O+].[C-]#[O+].[C-]#[O+].[Fe+6].[Fe+6].[c-]1[c-][c-][cH-][c-]1.[c-]1[c-][c-][cH-][c-]1` is -4% (inactive).
As for `CCOC(=O)NC(=S)[S][Sb]([S]C(=S)NC(=O)OCC)[S]c1nc2ccc(N=Nc3ccc(NS(=O)(=O)c4ccc(NC(=O)C(N5CC5)(N5CC5)N5CC5)cc4)cc3)cc2s1`, the growth inhibition is 24% (inactive).
Turning to `CCC[N+](CCC)(CCC)CCC.N#CN=C([SH2+])[SH2+].N#CN=C([SH2+])[SH2+].[Pt+2]`, the growth inhibition was -5% (inactive).
Still for that read-out and setting: the value for `CCCCCCCC/C=C\CCCCCCCCN1CC(C(=O)[O][Pb]([CH2]C)([CH2]C)[CH2]C)CC1=O` (stereo not drawn) was 4% (inactive); that for `O=c1[nH]cc(Cn2cnc3ncccc3c2=O)c(=O)[nH]1` was -4% (inactive); that for `CC(C)(C)C1=CC(=C/C=C/c2cc(C(C)(C)C)[o+]c(C(C)(C)C)c2)C=C(C(C)(C)C)O1` was 99% (active).
The same measure, in the same setting: the value for `S=C(S)N1CCCCC1` was 56% (inactive) and 0% (inactive).
Still for that read-out and setting: the value for `CN[C@H]1C[C@@H]2O[C@@](C)([C@H]1OC)n1c3ccccc3c3c4c(c5c6ccccc6n2c5c31)C(=O)NC4` was 98% (active); that for `CC(C)(C)OOC(=O)c1ccccc1` was 3% (inactive).
Regarding `ClCCN(CCCl)CCN1c2ccccc2Sc2ccc3ccccc3c21`, the growth inhibition is -5% (inactive).
Same read-out and setting: the value for `CCOC(=O)c1ccccc1N` was 0% (inactive); that for `Cn1cnc(C(=N)[Se])c1N` was 51% (inactive); that for `Cc1ccc(NP(=O)(Oc2ccccc2)N(CCCl)CCCl)cc1` (stereo not drawn) was 14% (inactive).
Still for that read-out and setting: the value for `CCOC(=O)C1=C(C)NC(=O)NC1c1ccc(N(CCCl)CCCl)cc1Cl` (stereo not drawn) was 13% (inactive).
On the same count and under the same terms, the value for `ClC(C[n+]1ccccc1)c1ccccc1` (stereo not drawn) was 1% (inactive); that for `CCCCCCCC1(c2ccc(N)cc2)CCC(=O)NC1=O` (stereo not drawn) was 0% (inactive); that for `COC(=O)C(CCCN=C(N)N[N+](=O)[O-])NC(=O)c1ccc2c(c1O)C(=O)c1ccccc1C2=O` (stereo not drawn) was 2% (inactive).
As to `Cc1cc(N(CCCl)CCCl)ccc1CN1CCCN(Cc2ccc(N(CCCl)CCCl)cc2C)C1c1ccc(N(CCCl)CCCl)cc1C`, the growth inhibition was 7% (inactive).
On the same count and under the same terms, the figure for `c1ccc([CH2][Pb]([c]2ccccc2)([c]2ccccc2)[c]2ccccc2)cc1` is 98% (active); for `C[CH2][Sn][CH2]C.c1cc[c]([Ge]([c]2ccccc2)[c]2ccccc2)cc1.c1cc[c]([Sn]([c]2ccccc2)[c]2ccccc2)cc1` it is 99% (active).
On the same count and under the same terms, the figure for `CCC1(C2=CCCCC2)C(=O)NC(=S)NC1=O` is 4% (inactive); for `N#CC(=C=N)N=C(F)C(C#N)=C(C#N)C#N` it is 6% (inactive); for `N#C[SH2+].N#C[SH2+].N#C[SH2+].N#C[SH2+].[Cu+2].c1ccc(C[P+](c2ccccc2)(c2ccccc2)c2ccccc2)cc1` it is 5% (inactive).
The same measure, in the same setting: the figure for `CC#N.FC(F)(F)C#CC(F)(F)F.FC(F)(F)C#CC(F)(F)F.FC(F)(F)C#CC(F)(F)F.[W]` is 94% (active); for `CC(C)c1cccc(C(C)C)c1NC(=O)C(=O)CC(=O)CC(c1ccccc1)c1c(O)c2ccccc2oc1=O` (stereo not drawn) it is -1% (inactive).
Regarding `CCN(CCCl)c1ccc(/C=C/C2=[N+](C)c3ccccc3C2(C)C)c(C)c1`, the growth inhibition is -6% (inactive).
Still for that read-out and setting: the figure for `Cc1cc(C)[n+](CCOc2ccc(/C(=C(/Cl)c3ccccc3)c3ccccc3)cc2)c(C)c1` is 67% (inactive).

The same experiment, now with this note: S. cerevisiae bub3 mutant strain, at 50.0 µM (retest, dose inferred, filed as 5.0), stronger effect = higher value.
For `Cc1cc(C)c(O)c(C)c1.[Hg]`, the growth inhibition is 99% (active).
On to `CC(O)C(=O)O.CC(O)C(=O)O.[Ni]` (stereo not drawn), for which the growth inhibition was 0% (inactive).
Still for that read-out and setting: the figure for `CC(=O)OC1C(=O)OCC23CCC4(C)OC4C2OC2CC(OC(=O)/C=C/C=C/C(=O)OCCC1C)C3(C)C21CO1` (stereo not drawn) is 98% (active); for `CN1C(=O)CC[C@@]2(C)C1=CC[C@H]1[C@@H]3CC[C@H](O)[C@@]3(C)CC[C@@H]12` it is 63% (inactive).
Same read-out and setting: the figure for `CC[C@H](C)c1occ2c(O)c(C(=O)O)c(=O)cc-2c1C` is 99% (active); for `O=[N+]([O-])[O][Tl]([c]1ccccc1)[c]1ccccc1` it is 75% (active).
The same measure, in the same setting: the figure for `CCCC[CH2][Sn]([CH2]CCCC)[CH2]CCCC.CCCC[CH2][Sn]([CH2]CCCC)[CH2]CCCC` is 100% (active).
Take `Nc1cc(Cl)ccc1C(=O)c1ccccc1Cl`: the growth inhibition was 98% (active).
Same read-out and setting: the value for `CC(Br)CN1CCOCC1` (stereo not drawn) was 36% (inactive); that for `C(CCC[Te][Te]CCCCCCOC1CCCCO1)CCOC1CCCCO1` (stereo not drawn) was 30% (inactive); that for `CN1CN(c2ccccc2)C2(CCN(C3Nc4ccccc4O3)CC2)C1=O` (stereo not drawn) was -4% (inactive).
Still for that read-out and setting: the value for `[CH3][Sn]([CH3])([Cl])[c]1cc[c]([Sn]([CH3])([CH3])[Cl])cc1` was 80% (active).
Same read-out and setting: the figure for `O=[C-]CCCCCC[C-]=O.[C-]#[O+].[C-]#[O+].[C-]#[O+].[C-]#[O+].[Fe+6].[Fe+6].[c-]1[c-][c-][cH-][c-]1.[c-]1[c-][c-][cH-][c-]1` is 97% (active); for `CCOC(=O)NC(=S)[S][Sb]([S]C(=S)NC(=O)OCC)[S]c1nc2ccc(N=Nc3ccc(NS(=O)(=O)c4ccc(NC(=O)C(N5CC5)(N5CC5)N5CC5)cc4)cc3)cc2s1` it is 99% (active).
Take `CCC[N+](CCC)(CCC)CCC.N#CN=C([SH2+])[SH2+].N#CN=C([SH2+])[SH2+].[Pt+2]`: the growth inhibition is -1% (inactive).
Still for that read-out and setting: the figure for `CCCCCCCC/C=C\CCCCCCCCN1CC(C(=O)[O][Pb]([CH2]C)([CH2]C)[CH2]C)CC1=O` (stereo not drawn) is 82% (active); for `O=c1[nH]cc(Cn2cnc3ncccc3c2=O)c(=O)[nH]1` it is -2% (inactive).
Still for that read-out and setting: the figure for `CC(C)(C)C1=CC(=C/C=C/c2cc(C(C)(C)C)[o+]c(C(C)(C)C)c2)C=C(C(C)(C)C)O1` is 94% (active); for `S=C(S)N1CCCCC1` it is 90% (active) and -1% (inactive); for `CN[C@H]1C[C@@H]2O[C@@](C)([C@H]1OC)n1c3ccccc3c3c4c(c5c6ccccc6n2c5c31)C(=O)NC4` it is 98% (active).
As to `CC(C)(C)OOC(=O)c1ccccc1`, the growth inhibition is 99% (active).
Still for that read-out and setting: the value for `ClCCN(CCCl)CCN1c2ccccc2Sc2ccc3ccccc3c21` was 42% (inactive); that for `CCOC(=O)c1ccccc1N` was 6% (inactive); that for `Cn1cnc(C(=N)[Se])c1N` was 94% (active).
On the same count and under the same terms, the figure for `Cc1ccc(NP(=O)(Oc2ccccc2)N(CCCl)CCCl)cc1` (stereo not drawn) is 32% (inactive).
On the same count and under the same terms, the value for `CCOC(=O)C1=C(C)NC(=O)NC1c1ccc(N(CCCl)CCCl)cc1Cl` (stereo not drawn) was 97% (active); that for `ClC(C[n+]1ccccc1)c1ccccc1` (stereo not drawn) was 6% (inactive).
With `CCCCCCCC1(c2ccc(N)cc2)CCC(=O)NC1=O` (stereo not drawn), the growth inhibition is 21% (inactive).
For `COC(=O)C(CCCN=C(N)N[N+](=O)[O-])NC(=O)c1ccc2c(c1O)C(=O)c1ccccc1C2=O` (stereo not drawn), the growth inhibition was 5% (inactive).
Still for that read-out and setting: the figure for `Cc1cc(N(CCCl)CCCl)ccc1CN1CCCN(Cc2ccc(N(CCCl)CCCl)cc2C)C1c1ccc(N(CCCl)CCCl)cc1C` is 99% (active); for `c1ccc([CH2][Pb]([c]2ccccc2)([c]2ccccc2)[c]2ccccc2)cc1` it is 97% (active); for `C[CH2][Sn][CH2]C.c1cc[c]([Ge]([c]2ccccc2)[c]2ccccc2)cc1.c1cc[c]([Sn]([c]2ccccc2)[c]2ccccc2)cc1` it is 95% (active).
For `CCC1(C2=CCCCC2)C(=O)NC(=S)NC1=O`, the growth inhibition was 62% (inactive).
Still for that read-out and setting: the figure for `N#CC(=C=N)N=C(F)C(C#N)=C(C#N)C#N` is 77% (active); for `N#C[SH2+].N#C[SH2+].N#C[SH2+].N#C[SH2+].[Cu+2].c1ccc(C[P+](c2ccccc2)(c2ccccc2)c2ccccc2)cc1` it is 90% (active); for `CC#N.FC(F)(F)C#CC(F)(F)F.FC(F)(F)C#CC(F)(F)F.FC(F)(F)C#CC(F)(F)F.[W]` it is 99% (active).
On the same count and under the same terms, the figure for `CC(C)c1cccc(C(C)C)c1NC(=O)C(=O)CC(=O)CC(c1ccccc1)c1c(O)c2ccccc2oc1=O` (stereo not drawn) is -1% (inactive); for `CCN(CCCl)c1ccc(/C=C/C2=[N+](C)c3ccccc3C2(C)C)c(C)c1` it is 99% (active); for `Cc1cc(C)[n+](CCOc2ccc(/C(=C(/Cl)c3ccccc3)c3ccccc3)cc2)c(C)c1` it is 67% (inactive).

Source of the values: PubChem BioAssay (NCI).
